Results: PubChem BioAssay
Activity calls are given as the source filed them.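 The calls were made as follows, unless noted: active = visually confirmed hit in the image check and inhibition above 20%; inconclusive = visually confirmed hit but inhibition not above 20%; inactive = no visual hit in the image check.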

How the values were obtained:
[1] = inhibitors of TNFa-induced NFkB p65 translocation, primary screen, imaging, HUVEC, MLSMR starter and 10KST1 sets (AID 438;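 active = inhibition above 20% together with a positive visual image hit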;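 also: compound added about 3h40 before a 20 min TNFalpha stimulation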;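 as to inhibition: signal is the nuclear over cytoplasmic p65 intensity ratio per well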); conditions: HUVEC TNFa-induced p65 nuclear translocation; cell count: measured here: nuclei count (cytotoxicity indicator), at 2.08 µM unless noted; inhibition: at 2 µM, stronger effect = higher value unless noted
[2] = reduction of polyQ htt aggregates in cells – imaging, exon1htt(103Q)mCFP cells, high-content imaging, primary screen (AID 483;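 active = visual image review flags a hit and inhibition of aggregation exceeds 20%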;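 also: compound exposure lasted 3 days before fixation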;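 as to nuclei count: percent of the per-plate median nuclei count of sample wells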); conditions: exon1htt(103Q)mCFP cell line, aggregate imaging, at 2 µM; inhibition of aggregation: stronger effect = higher value; nuclei count: measured here: cell count, toxicity
[3] = endothelial E-selectin expression blockers – imaging, HUVEC, immunofluorescence, MLSMR starter and 10KST1 sets, primary screen (AID 487); conditions: HUVEC TNFalpha-induced E-selectin immunofluorescence imaging, at 2 µM; inhibition: stronger effect = higher value; nuclei count: measured here: cell number, toxicity;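 as to inhibition: signal is fraction of cell area covered by stained E-selectin grains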;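 as to nuclei count: 100% = median nuclei count of all wells on the same plate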
[4] = target: Voltage-gated potassium channel subunit beta-2 (Rattus norvegicus) (UniProt P62483); assay: inhibitors of rat Kvbeta2 reductase activity – biochemical, NADPH fluorescence, primary screen (AID 622;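 active = fluorescence slope higher than the sample average by over 3 SD, cut at about -0.22 in these data, passing the limit was not always enough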;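 also: slope of raw intensity against log time taken from 70 to 1610 s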); conditions: recombinant KvBeta, 4-cyanobenzaldehyde reduction, at 10 µM, stronger effect = higher value
[5] = target: Voltage-gated potassium channel subunit beta-2 (Rattus norvegicus) (UniProt P62483); assay: enhancers of rat Kvbeta2 NADPH turnover – biochemical, NADPH fluorescence, primary screen (AID 623;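 active = NADPH fluorescence slope more negative than the mean of all samples by about 3 SD, 99.7% confidence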;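 also: fluorescence intensity change per second fitted from 20 to 320 s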); conditions: Recombinant KvBeta, NADPH fluorescence decrease slope, 10 min; at 10 µM; stronger effect = lower value
[6] = target: Alpha-2C adrenergic receptor (Homo sapiens) (UniProt P18825); assay: compounds altering alpha2C-coupled GIRK flux – cell-based, HEK293 alpha2C/GIRK1/2, thallium flux, primary screen (AID 624;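 active = fluorescence slope after compound addition differing from the mean of all screened samples at 99.7% confidence, in either direction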;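 also: slope of fluorescence ratio to pre-addition baseline per second over 15 to 24 s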); conditions: thallium flux BTC fluorescence, at 10 µM, actives lie on both sides
[7] = blockers of RIG-like receptor reporter activation – cell-based, Sendai virus stimulus, luciferase, 10K MLSCN set, TLR/RLR signaling modifier project, primary screen (AID 602276;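 active = inhibition at or above 50% at 10 µM; inactive = inhibition below 50%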;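 also: firefly luciferase from ISG56 promoter only with Renilla not read in this screen; 0% = Sendai virus plus DMSO and 100% = medium plus DMSO without virus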); conditions: HEK293 RL24 IRF3 luciferase reporter, at 10 µM, stronger effect = higher value
[8] = TLR3 IRF3 reporter activation blockers – cell-based, poly I:C stimulus, luciferase, 10K MLSCN set, primary screen (AID 602277;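 active = inhibition of the reporter signal at or above 50%; inactive = inhibition below 50%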); conditions: HEK293-TLR3 RL24 IRF3 luciferase reporter, at 10 µM, stronger effect = higher value

Alpha-2C adrenergic receptor (Homo sapiens), sequence (P18825 whole entry, looked up): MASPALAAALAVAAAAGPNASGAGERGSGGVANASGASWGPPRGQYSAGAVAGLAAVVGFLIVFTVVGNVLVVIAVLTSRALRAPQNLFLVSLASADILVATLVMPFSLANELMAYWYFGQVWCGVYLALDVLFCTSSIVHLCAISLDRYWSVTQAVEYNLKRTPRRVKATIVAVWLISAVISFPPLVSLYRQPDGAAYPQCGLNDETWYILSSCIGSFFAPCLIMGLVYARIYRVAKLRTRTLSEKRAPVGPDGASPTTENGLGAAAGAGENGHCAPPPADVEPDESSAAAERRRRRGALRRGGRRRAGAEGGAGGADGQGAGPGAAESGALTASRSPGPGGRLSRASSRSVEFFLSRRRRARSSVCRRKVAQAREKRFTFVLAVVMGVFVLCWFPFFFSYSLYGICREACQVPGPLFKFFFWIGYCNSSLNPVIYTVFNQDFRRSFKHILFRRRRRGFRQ
Voltage-gated potassium channel subunit beta-2 (Rattus norvegicus), sequence (P62483 whole entry, looked up): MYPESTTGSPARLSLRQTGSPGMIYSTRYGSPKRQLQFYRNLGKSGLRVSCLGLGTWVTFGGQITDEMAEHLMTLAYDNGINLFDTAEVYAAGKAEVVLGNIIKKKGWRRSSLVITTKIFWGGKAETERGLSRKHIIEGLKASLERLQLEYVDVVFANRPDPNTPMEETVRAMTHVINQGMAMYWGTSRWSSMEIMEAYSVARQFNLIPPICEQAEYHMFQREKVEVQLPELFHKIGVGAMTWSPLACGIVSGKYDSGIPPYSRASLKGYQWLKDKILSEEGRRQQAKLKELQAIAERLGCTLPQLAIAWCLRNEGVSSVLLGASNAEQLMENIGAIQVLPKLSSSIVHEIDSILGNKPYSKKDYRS

Compound | cell count [1] | inhibition [1] | inhibition of aggregation [2] | nuclei count [2] | inhibition [3] | nuclei count [3] | fluorescence slope [4] | NADPH fluorescence slope [5] | slope [6] | inhibition [7] | inhibition [8]
CN(C)CCN=Cc1c(O)n(-c2cccc3ccccc23)c(=O)[nH]c1=O | 569 | 0% (inactive) | -6.8% (inactive) | 107% | 25.9% (inactive) | 110% | -0.419 (inactive) | -4.5e-05 (inactive) | 0.00451 (inactive) | 14% (inactive) | 11.3% (inactive)
O=C(c1ccc2nc(-c3ccco3)c(-c3ccco3)nc2c1)N1CCC2(CC1)OCCO2 | 597 | -12.6% (inactive) | -4.6% (inactive) | 93.5% | 9% (inactive) | 105% | -0.104 (inactive) | -5.1e-06 (inactive) | 0.00382 (inactive) | -1.04% (inactive) | -7.99% (inactive)
COc1ccc(CCn2c(O)c(C=NCCCN(C)C)c(=O)[nH]c2=O)cc1OC | 338 | -1.6% (inactive) | 12.1% (inactive) | 110% | -38.1% (inactive) | 108% | -0.446 (inactive) | -2.8e-05 (inactive) | 0.00426 (inactive) | 11.5% (inactive) | 8.09% (inactive)
c1cncc(CNC2=NCCCCC2)c1 | 315 | 2.9% (inactive) | 2.4% (inactive) | 114% | -154% (inactive) | 127% | -0.469 (inactive) | -0.000124 (inactive) | 0.0069 (inactive) | 5.89% (inactive) | 24.1% (inactive)
Nc1ccnn1C1CCNCC1 | 285 | 2.4% (inactive) | 6.2% (inactive) | 99.6% | -43.8% (inactive) | 127% | -0.541 (inactive) | 2.9e-05 (inactive) | 0.00512 (inactive) | 5.24% (inactive) | 17.3% (inactive)
CC1(C)C(c2ccccc2)=NC(c2cccnc2)N1O (stereo not drawn) | 309 | 8.2% (inactive) | -17.9% (inactive) | 108% | 17.6% (inactive) | 99.6% | -0.495 (inactive) | -6.7e-05 (inactive) | 0.00634 (inactive) | 14.6% (inactive) | 25.5% (inactive)
CCOc1ccc(C2SCC(=O)Nc3c2c(=O)[nH]n3C2CCCCCC2)cc1 (stereo not drawn) | 286 | 23.8% (inactive) | 7.5% (inactive) | 88.4% | -14.2% (inactive) | 102% | -0.408 (inactive) | -2.7e-05 (inactive) | 0.00778 (inactive) | -12.2% (inactive) | 98.8% (active)
Cn1c(=O)cc(OCC(=O)N2CCN(C3CCCCC3)CC2)c2ccccc21 | 535 | -5.5% (inactive) | 14.2% (inactive) | 81.7% | -119% (inactive) | 113% | -0.533 (inactive) | -5e-05 (inactive) | 0.00729 (inactive) | 2.25% (inactive) | 55.3% (active)
COc1ccc(C2SCC(=O)Nc3c2c(=O)[nH]n3C2CCCCCC2)cc1OC (stereo not drawn) | 316 | 21% (inactive) | -0.4% (inactive) | 97.9% | -11.5% (inactive) | 109% | -0.614 (inactive) | -4.2e-05 (inactive) | 0.00412 (inactive) | 13.9% (inactive) | 23.3% (inactive)
O=c1[nH]c(=O)n(Cc2ccc(F)cc2)c(O)c1C=NCCCN1CCOCC1 | 728 | -22.4% (inactive) | 4.6% (inactive) | 105% | 35.3% (inactive) | 101% | -0.441 (inactive) | 1.3e-06 (inactive) | 0.00502 (inactive) | -0.0843% (inactive) | 3.86% (inactive)
COc1ccc(C(=O)C(C)(C)NO)cc1 | 653 | -4.6% (inactive) | 12.4% (inactive) | 94.3% | -81.1% (inactive) | 119% | -0.62 (inactive) | 1.3e-05 (inactive) | 0.00701 (inactive) | 12.6% (inactive) | 26.7% (inactive)
COc1ccccc1N1CCN(Cc2c(F)cccc2F)CC1 | 410 | -1.1% (inactive) | 13.8% (inactive) | 98.7% | -26.3% (inactive) | 118% | -0.431 (inactive) | -1.4e-05 (inactive) | 0.00585 (inactive) | 15.2% (inactive) | 27.3% (inactive)
CCNc1ccc(P(=S)(N(C)C)N(C)C)cc1 | 441 | 16.7% (inactive) | -8.4% (inactive) | 115% | -422% (inactive) | 153% | -0.622 (inactive) | -1.6e-05 (inactive) | 0.00749 (inactive) | 10.5% (inactive) | 26.1% (inactive)
CCCCn1c(O)c(C(C)=NC(Cc2c[nH]c3ccccc23)C(=O)OC)c(=O)[nH]c1=O (stereo not drawn) | 536 | -3.4% (inactive) | 9.6% (inactive) | 79.6% | 33.5% (inactive) | 112% | -0.499 (inactive) | 1.8e-05 (inactive) | 0.00457 (inactive) | 0.703% (inactive) | 14.9% (inactive)
N#Cc1ccccc1Cn1cc(C(=O)C2CC2)c2ccccc21 | 390 | -2.2% (inactive) | -0.9% (inactive) | 101% | -50.9% (inactive) | 107% | -0.447 (inactive) | -7.2e-05 (inactive) | 0.00467 (inactive) | 2.45% (inactive) | 19.3% (inactive)
O=C(Cn1ncc2c3ccccc3n(Cc3ccc(F)cc3)c2c1=O)N1CCC2(CC1)OCCO2 | 454 | 2.9% (inactive) | -17.5% (inactive) | 74.9% | -167% (inactive) | 130% | -0.295 (inactive) | -5.2e-05 (inactive) | 0.00589 (inactive) | 7.71% (inactive) | 2.33% (inactive)
CCOc1cc2[nH]c(=S)n(CCCC(=O)N3CCC4(CC3)OCCO4)c(=O)c2cc1OCC | 429 | 9.4% (inactive) | -0.4% (inactive) | 95.6% | -41.4% (inactive) | 107% | -0.464 (inactive) | 7.5e-06 (inactive) | 0.00495 (inactive) | -5.57% (inactive) | 17.4% (inactive)
CCn1c(C)c(C(=O)O)c2cc(OC)ccc21 | 617 | 3.5% (inactive) | 1.8% (inactive) | 96.3% | 11.4% (inactive) | 107% | -0.495 (inactive) | -2.5e-05 (inactive) | 0.00472 (inactive) | 14.5% (inactive) | 22.2% (inactive)
CCOC(=O)C1SC2(C(F)F)CC1(O)c1c(c(OC)c3occc3c1OC)O2 (stereo not drawn) | 665 | -5.1% (inactive) | 13% (inactive) | 98.5% | 52.9% (inactive) | 105% | -0.326 (inactive) | -5.6e-05 (inactive) | 0.00497 (inactive) | 4.1% (inactive) | 14.4% (inactive)
CC(=O)Nc1ccc(OC(=O)c2ccccc2N)cc1 | 292 | -3.4% (inactive) | -8.5% (inactive) | 76.3% | -96.3% (inactive) | 111% | -0.447 (inactive) | -1.3e-05 (inactive) | 0.00336 (inactive) | 3.45% (inactive) | 27.2% (inactive)
CN(C)CCc1nc2ccccc2c(=O)n1-c1ccccc1 | 241 | -2.3% (inactive) | 16.8% (inactive) | 96.8% | -21% (inactive) | 124% | -0.495 (inactive) | -5e-05 (inactive) | 0.00675 (inactive) | -20.1% (inactive) | -35% (inactive)
O=c1[nH]c(=O)n(CCc2ccc(F)cc2)c(O)c1C=NCCCn1ccnc1 | 544 | 2.2% (inactive) | -7.2% (inactive) | 110% | 2.2% (inactive) | 102% | -0.589 (inactive) | -3.2e-05 (inactive) | 0.00323 (inactive) | 13.3% (inactive) | 24% (inactive)
C=CCn1c(O)c(C(C)=NCCCO)c(=O)[nH]c1=O | 631 | 5.7% (inactive) | -3.2% (inactive) | 108% | -110% (inactive) | 156% | -0.467 (inactive) | -4.7e-05 (inactive) | 0.00383 (inactive) | -1.46% (inactive) | 16.8% (inactive)
O=C(c1cccs1)C1CN2CCC1CC2 (stereo not drawn) | 582 | -15.9% (inactive) | 1.5% (inactive) | 75.5% | 7.9% (inactive) | 110% | -0.485 (inactive) | 3e-05 (inactive) | 0.00316 (inactive) | -7.76% (inactive) | 20.7% (inactive)
CN(C)c1cc(N)c2c(n1)CCC2 (tested in a mixture with another compound) | 443 | -0.3% (inactive) | -9% (inactive) | 98.2% | -17.4% (inactive) | 124% | -0.376 (inactive) | -5.8e-05 (inactive) | 0.00598 (inactive) | 11.4% (inactive) | 17.8% (inactive)
CCOc1ccc(-n2c(O)c(C=NCCN(CC)CC)c(=O)[nH]c2=O)cc1 | 411 | -1.5% (inactive) | -1.7% (inactive) | 89.3% | -87.3% (inactive) | 125% | -0.553 (inactive) | 1.2e-05 (inactive) | 0.00486 (inactive) | 0.257% (inactive) | 1.28% (inactive)
CCCCCCC(N)CC(=O)O (stereo not drawn) | 689 | 2.4% (inactive) | -9.8% (inactive) | 116% | 42.8% (inactive) | 80.1% | -0.456 (inactive) | -3e-05 (inactive) | 0.00377 (inactive) | 9.07% (inactive) | 28% (inactive)
COc1ccc(CN2CCN(C(=O)Cc3ccccc3)CC2)c(OC)c1 | 402 | 2.1% (inactive) | 8% (inactive) | 94% | -13.2% (inactive) | 114% | -0.6 (inactive) | 1.9e-05 (inactive) | 0.00526 (inactive) | 15.3% (inactive) | 25.6% (inactive)
